# According to PubChem BioAssay:
# Values without a mark were called inactive. The rule behind the calls is not given here.
# Target: Pantothenate synthetase (Mycobacterium tuberculosis (strain ATCC 25618 / H37Rv)) (UniProt P9WIL5)
# Experiment: Recombinant Mtb pantothenate synthetase (PanC) inhibitors, coupled enzyme, confirmatory (AID 375);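 note: 0% = full reaction with vehicle and 100% = no enzyme background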
# Conditions: coupled enzyme assay; at 10 µM, active compounds read high
# Sequence of Pantothenate synthetase (Mycobacterium tuberculosis (strain ATCC 25618 / H37Rv)) (P9WIL5 whole entry, looked up): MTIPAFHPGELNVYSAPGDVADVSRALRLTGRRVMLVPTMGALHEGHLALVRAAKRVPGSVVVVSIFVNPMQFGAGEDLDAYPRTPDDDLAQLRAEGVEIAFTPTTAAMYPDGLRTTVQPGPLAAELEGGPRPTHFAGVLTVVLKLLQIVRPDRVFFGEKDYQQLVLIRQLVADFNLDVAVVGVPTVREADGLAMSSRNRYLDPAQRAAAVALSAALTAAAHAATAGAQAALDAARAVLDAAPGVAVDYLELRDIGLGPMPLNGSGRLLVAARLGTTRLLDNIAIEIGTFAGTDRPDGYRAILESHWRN
row,SMILES,inhibition [%]
1,CCOC(=O)C1CCN(C(=O)c2c(-c3c(Cl)cccc3Cl)noc2C)CC1,0
2,Cc1cc(C)n(-c2nc3ccccc3c(=O)n2OCCOc2ccccc2)n1,3
3,CCOC(=O)CSc1nnc(NCC(=O)OC(C)C)c(=O)[nH]1,4
4,Cn1c(=O)c2c(nc(SCc3nn[nH]n3)n2Cc2ccccc2F)n(C)c1=O,0
5,COc1ccc(C(=O)N2CCN(C3CCCCC3)CC2)c(OC)c1,0
6,CCOC(=O)N1CCC(NC(=O)C2CCCN2C(=O)OCc2ccccc2)CC1 (stereo not given),5
7,COc1ccc(-c2oc3ncn(CCN4CCOCC4)c(=N)c3c2-c2ccc(OC)cc2)cc1,0
8,CC(=O)Nc1c(C(=O)C2CC2)oc2ccccc12,3
9,Cn1c(=O)c2c3c(sc2n2c(SCc4ccccc4)nnc12)CCCC3,0
10,CC(NCc1ccco1)C(=O)N1CCc2ccccc2C1 (stereo not given),5
11,O=C(c1ccccc1-c1nc(-c2ccccc2)no1)N1CCCC1,0
12,O=C(NCCc1ccccc1)c1cc(-c2ccco2)on1,5
13,O=C(CSc1nc2cc(S(=O)(=O)N3CCOCC3)ccc2o1)NC1CCCc2ccccc21 (stereo not given),0
14,O=C(Nc1ccc(Cl)cn1)c1cccnc1,0
15,COc1ccc(Br)cc1C1N2CC3(C)CN1CC(C)(C2)C3=O (stereo not given),0
16,O=C1C2CC=C(Cl)CC2C(=O)N1c1ncn[nH]1 (stereo not given),0
17,O=C(Nc1ccncc1)C1CCCN(S(=O)(=O)c2cccc3cccnc23)C1 (stereo not given),0
18,O=C(c1ccc2c(c1)OCO2)N1CCCN(C(=O)c2ccc3c(c2)OCO3)CC1,0
19,COc1ccc(NC(=O)Nc2ccc(N3CCCC3=O)cc2)cc1OC,0
20,Cc1csc(NC(=O)c2ccco2)n1,0

row,SMILES,inhibition [%]
1,Cc1ccc(-n2nc(C)c3cc(C(=O)O)sc32)cc1,0
2,CC1CCc2cc(F)cc3c(=O)c(C(=O)O)cn1c23 (stereo not given),2
3,CN(CC(=O)Nc1nccs1)S(=O)(=O)c1ccc(F)cc1,0
4,Cc1cccc(N2CCN(C(=O)c3cc4ccccc4oc3=O)CC2)c1C,0
5,N#Cc1c(NC(=O)COC(=O)C2CC3C=CC2C3)oc(-c2ccccc2)c1-c1ccccc1 (stereo not given),1
6,O=C(Cn1nnc(-c2ccncc2)n1)Nc1ccc2c(c1)CCC2,0
7,CCCC(=O)Nc1ccc(OCC(O)CNC(C)C)c(C(C)=O)c1 (stereo not given),0
8,CCOc1c(C)cc2[nH]c(CCC(=O)O)nc2c1C,0
9,CN(C)CCOc1ccccc1Cc1ccccc1,0
10,COc1ccc(NC(=O)CC2Sc3ncnn3C2=O)cc1 (stereo not given),0
11,O=C(NCCCN1CCN(Cc2ccccc2)CC1)C1CCN(c2nnc(-n3cccc3)s2)CC1,0
12,O=C(Nc1cccnc1N1CCOCC1)c1ccco1,10
13,CC(C)(C)OC(=O)N1CC=C2C(C#N)=C(N)C(C#N)(C#N)[C@H](c3cccnc3)[C@H]2C1,5
14,C(=C\c1ccccc1)/CSc1nnc(-c2ccccn2)n1Cc1ccco1,5
15,CCCCOc1ccc(NC(=O)Cn2c(=O)ccc3c(C)cc(C)nc32)cc1,3
16,NC(=O)c1sc2nc3c(c(-c4ccco4)c2c1N)CCC3,0
17,Cc1cc(NS(=O)(=O)c2ccc(N)cc2)no1,1
18,Cc1cc(C(F)F)n2nc(C(=O)Nc3ccc(S(=O)(=O)N4CCCCCC4)cc3)nc2n1,1
19,Cn1c(Cc2ccccc2)nnc1SCC(=O)N1CCOCC1,0
20,Cc1cc(C2C(C#N)=C(N)SC(N)=C2C#N)c(C)s1,0
